Inconclusive results are not listed. Unmarked numbers belong to inactive results. Activity calls are given as the source filed them. Calls come from the whole dose curve; as a rule, active = well fitted inhibition curve with a large enough effect; inconclusive = small, poorly fitted or top-dose-only effect; inactive = flat fitted curve, though single readings scatter.

Here are results for 28 compounds from PubChem BioAssay (NCATS).
Note: nearly all actives have a fitted effect of over 70% in size.
Potency is the fitted concentration of half-maximal effect.

In one assay the test system is Zika virus NS2B-NS3 protease (linked construct). As to the kind of experiment: Confirmatory screen NINDS AMC qHTS for Zika virus inhibitors (AID 1347152).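 For activity change, negative = inhibition: AMC fluorescence gain from cleaved Bz-Nle-KRR-AMC substrate over 15 min; top concentration of the series differs between compounds; 0% = no-inhibitor control and -100% = no-enzyme control.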 The note with it: Purified linked NS2B-NS3, AMC substrate fluorescence; series mostly up to 56.6 µM; activity change, negative = inhibition: at the top concentration. In short, it runs like this: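 Purified NS2B-NS3 protease with NS2B hydrophilic domain linked to NS3 protease domain by flexible linker, 1 nM final in 10 mM Tris-HCl pH 8.0, 0.01% Tween 20. Compounds preincubated 15 min, room temperature; Bz-Nle-KRR-AMC 10 microM (Km 18.3 µM); 15-min fluorescence change, 4-parameter Hill fit.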
Take `O=C(O)/C=C/c1ccc(-c2ccc(O)c(C34CC5CC(CC(C5)C3)C4)c2)cc1`: the Potency was 35 µM (active).
Consider `COc1cc(Nc2nc3ccccc3nc2NS(=O)(=O)c2ccc(NC(=O)c3ccc(OC)c(C)c3)cc2)cc(OC)c1`, for which the Potency was 12.4 µM (active).
For the compound `CCc1c(-c2ccccc2)c(-c2ccccc2)nn1-c1ccccc1-c1cccc(OCC(=O)O)c1`, the Potency was 13.9 µM (active).
In the case of `CC1(C)CCC(C)(C)c2cc(C3(c4ccc(C(=O)O)cc4)OCCO3)ccc21`, the Potency was 44.1 µM (active).
As to `C=C[C@H]1[C@H](O[C@@H]2O[C@H](CO)[C@@H](O)[C@H](O)[C@H]2O)OC=C(C(=O)OC)[C@H]1CCOC(=O)c1cc(O)c(O)c(O)c1`, the “activity change, negative = inhibition” value is -5.16%.
Turning to `O=C(O)Cc1ccc2oc(-c3ccc(NC(=O)/C=C/c4ccc(Br)cc4)c(F)c3)nc2c1`, the Potency is 15.6 µM (active).
Take `N#CC(c1ccnc(OCc2ccc(CN3CCOCC3)cc2)n1)c1nc2ccccc2s1` (stereo unspecified): the “activity change, negative = inhibition” value was -9.56% [at 110 µM].
Take `C=CC/C=C\C/C=C\CCCCCCCc1cccc(O)c1C(=O)O`: the Potency was 10.9 µM (active).
As for `O=C(N/N=C/c1ccc(O)c(O)c1)c1cc2ccccc2cc1O`, the “activity change, negative = inhibition” value is -12.7% [at 36.9 µM].
Turning to `CC(C)c1cccc2c(-c3ccccc3)cc(-c3ccc(-c4ccc(C(=O)O)cc4)[nH]3)nc12`, the Potency was 44.1 µM (active).
As to `COc1ccc(C(=O)n2c(C)c(Cc3cccc(O[C@@H](C)C(=O)O)c3)c3cc(OC(F)(F)F)ccc32)cc1`, the Potency is 17.5 µM (active).
The same measure, in the same setting: next, `CC1=C(C(=O)OCc2ccccc2)C(c2ccc(-c3ccccc3)cc2)NC(=O)N1CCCCCC(=O)O` (stereo unspecified): 22.1 µM (active); `CCCCCCOc1cc2c(cc1N(C)c1ncc(C(=O)O)cn1)C(C)(C)CCC2(C)C`: 31.2 µM (active).

Another assay has as its system Zika virus NS2B-NS3 protease (unlinked complex). As to the kind of experiment: Confirmatory screen GU AMC qHTS for Zika virus inhibitors (AID 1347153).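 For Potency: enzyme at 25 nM with substrate at 10 µM below its Km of 18.3 µM.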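 For activity, negative = inhibition: percent inhibition with 0% = no inhibitor control and 100% = no enzyme control.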 The note with it: Recombinant NS2B-NS3 protease, AMC substrate fluorescence; series mostly up to 111 µM; activity, negative = inhibition: at the top concentration. In short, it runs like this:
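Fluorescence change (ex 340/em 450 nm) over 15 min, ~20% substrate conversion, normalized to no-inhibitor and no-enzyme controls, then Hill-fitted. Unlinked protease at 25 nM; AMC peptide 10 µM.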
For orientation: In qHTS, concentration-response curves come from the screen itself.
With `O=C(O)/C=C/c1ccc(-c2ccc(O)c(C34CC5CC(CC(C5)C3)C4)c2)cc1`, the Potency was 44.1 µM (active).
On to `COc1cc(Nc2nc3ccccc3nc2NS(=O)(=O)c2ccc(NC(=O)c3ccc(OC)c(C)c3)cc2)cc(OC)c1`, for which the Potency was 11.1 µM (active).
As for `CCc1c(-c2ccccc2)c(-c2ccccc2)nn1-c1ccccc1-c1cccc(OCC(=O)O)c1`, the Potency was 27.8 µM (active).
Take `CC1(C)CCC(C)(C)c2cc(C3(c4ccc(C(=O)O)cc4)OCCO3)ccc21`: the Potency is 39.3 µM (active).
Turning to `O=C(O)Cc1ccc2oc(-c3ccc(NC(=O)/C=C/c4ccc(Br)cc4)c(F)c3)nc2c1`, the Potency is 13.9 µM (active).
As for `N#CC(c1ccnc(OCc2ccc(CN3CCOCC3)cc2)n1)c1nc2ccccc2s1` (stereo unspecified), the “activity, negative = inhibition” value was -10.6%.
In the case of `C=CC/C=C\C/C=C\CCCCCCCc1cccc(O)c1C(=O)O`, the Potency is 6.85 µM (active).
`CC(C)c1cccc2c(-c3ccccc3)cc(-c3ccc(-c4ccc(C(=O)O)cc4)[nH]3)nc12`: the Potency is 49.4 µM (active).
With `COc1ccc(C(=O)n2c(C)c(Cc3cccc(O[C@@H](C)C(=O)O)c3)c3cc(OC(F)(F)F)ccc32)cc1`, the Potency is 22.1 µM (active).
Regarding `CC1=C(C(=O)OCc2ccccc2)C(c2ccc(-c3ccccc3)cc2)NC(=O)N1CCCCCC(=O)O` (stereo unspecified), the Potency was 31.2 µM (active).
The same measure, in the same setting: the same measure for `CCCCCCOc1cc2c(cc1N(C)c1ncc(C(=O)O)cn1)C(C)(C)CCC2(C)C`: 35 µM (active).

The subject of another assay is Zika virus NS2B-NS3 protease. In words: Primary screen GU AMC qHTS for Zika virus inhibitors (AID 1347154).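 For activity change, negative = inhibition: 0% = no-inhibitor control and -100% = no-enzyme control.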 The note with it: Zika NS2B-NS3 unlinked protease, AMC fluorogenic substrate; series mostly up to 54.1 µM; activity change, negative = inhibition: at the top concentration. An outline of the steps: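 Unlinked Zika NS2B hydrophilic domain–NS3 protease complex at 25 nM in 10 mM Tris-HCl pH 8.0, 0.01% Tween 20, with an AMC peptide substrate. Fluorescence change (340/450 nm) over 15 min at room temperature, normalized to controls, fitted to 4-parameter Hill.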
With `CCC(C(=O)O)c1ccc(N2Cc3ccccc3C2=O)cc1` (stereo unspecified), the “activity change, negative = inhibition” value was 0.022%.
Same read-out and setting: the same measure for `CC(C)[N+]1(C)C2CCC1CC(OC(=O)C(CO)c1ccccc1)C2` (stereo unspecified): 1.05%.
For `O=C(O)c1ccccc1NCCc1ccccc1`, the Potency was 31.6 µM (active).
Take `Nc1ccccc1N`: the “activity change, negative = inhibition” value was -3.78% [at 104 µM].
Regarding `O=C(O)c1c(O)c(-c2ccccc2)nc2ccccc12`, the “activity change, negative = inhibition” value is -9.68%.
Consider `CC(=O)O[C@H]1C(=O)[C@@]2(C)[C@H]([C@H](OC(=O)c3ccccc3)[C@]3(O)C[C@H](OC(=O)[C@H](O)[C@@H](NC(=O)c4ccccc4)c4ccccc4)C(C)=C1C3(C)C)[C@]1(OC(C)=O)CO[C@@H]1C[C@@H]2O`, for which the “activity change, negative = inhibition” value was 31.1%.

Tested on in a further assay: not listed separately
As to the kind of experiment: Confirmatory screen GU Rhodamine qHTS for Zika virus inhibitors qHTS (AID 1347157).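 For activity change, negative = inhibition: plate controls were no-inhibitor wells for no effect and no-enzyme wells for full effect.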 The note with it: purified enzyme assay, Rhodamine110 substrate fluorescence, 15 min; series mostly up to 114 µM; activity change, negative = inhibition: at the top concentration. An outline of the steps: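 Compounds, tested up to 114 microM, were incubated for 15 minutes with 25 nM unlinked NS2B-NS3 protease at pH 8.0. Cleavage of 1.5 microM Rhodamine110 substrate was then followed by fluorescence for 15 minutes.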
Consider `CC(C)(C)Nc1nc2cc(Cl)c(Cl)cc2nc1S(C)(=O)=O`, for which the “activity change, negative = inhibition” value is -11.2%.
In the case of `O=C(O)/C=C/c1ccc(-c2ccc(O)c(C34CC5CC(CC(C5)C3)C4)c2)cc1`, the Potency was 1.11 µM (active).
Still for that read-out and setting: the same measure for `COc1cc(Nc2nc3ccccc3nc2NS(=O)(=O)c2ccc(NC(=O)c3ccc(OC)c(C)c3)cc2)cc(OC)c1`: 3.12 µM (active); for `CCc1c(-c2ccccc2)c(-c2ccccc2)nn1-c1ccccc1-c1cccc(OCC(=O)O)c1`: 3.12 µM (active); for `CC1(C)CCC(C)(C)c2cc(C3(c4ccc(C(=O)O)cc4)OCCO3)ccc21`: 12.4 µM (active).
On to `O=C(O)Cc1ccc2oc(-c3ccc(NC(=O)/C=C/c4ccc(Br)cc4)c(F)c3)nc2c1`, for which the Potency is 3.12 µM (active).
As for `N#CC(c1ccnc(OCc2ccc(CN3CCOCC3)cc2)n1)c1nc2ccccc2s1` (stereo unspecified), the Potency is 31.2 µM (active).
With `C=CC/C=C\C/C=C\CCCCCCCc1cccc(O)c1C(=O)O`, the Potency is 4.32 µM (active).
Still for that read-out and setting: the same measure for `O=C(N/N=C/c1ccc(O)c(O)c1)c1cc2ccccc2cc1O`: 2.32 µM (active).
Take `CC(C)c1cccc2c(-c3ccccc3)cc(-c3ccc(-c4ccc(C(=O)O)cc4)[nH]3)nc12`: the Potency was 1.97 µM (active).
As to `COc1ccc(C(=O)n2c(C)c(Cc3cccc(O[C@@H](C)C(=O)O)c3)c3cc(OC(F)(F)F)ccc32)cc1`, the Potency was 2.78 µM (active).
With `COc1ccc(C(=O)C2CCN(CC(=O)N(Cc3nc4c(c(=O)[nH]3)COCC4)CC3CC3)CC2)cc1`, the “activity change, negative = inhibition” value was 13%.
Turning to `CC1=C(C(=O)OCc2ccccc2)C(c2ccc(-c3ccccc3)cc2)NC(=O)N1CCCCCC(=O)O` (stereo unspecified), the Potency was 2.48 µM (active).
With `COc1ccc(Cl)c(Nc2nc3ccccc3nc2NS(=O)(=O)c2cccc(NC(=O)C(C)(C)N)c2)c1`, the Potency was 5.55 µM (active).
Regarding `O=C(Nc1ccc(S(=O)(=O)Nc2nccs2)cc1)C(c1ccccc1)c1ccccc1`, the Potency is 6.98 µM (active).
Turning to `CC1(C)CC[C@]2(C(=O)O)CC[C@]3(C)C(=CCC4[C@@]5(C)C[C@@H](O)[C@H](O)C(C)(C)C5CC[C@]43C)C2C1` (stereo partly specified), the Potency was 8.57 µM (active).
`CC1(C)CC2=C3C=CC4C5(C)CCC(O)C(C)(C)C5CCC4(C)C3(C)CCC2(C)C(O)C1` (stereo unspecified): the Potency was 13.6 µM (active).
Take `O=S(=O)(c1ccccc1)c1cnc2c(N3CCNCC3)cccc2c1`: the “activity change, negative = inhibition” value is 15.8%.
Take `C#CCN(Cc1cc2c(=O)[nH]c(C)nc2cc1Br)c1ccc(C(=O)NCc2cccnc2)cc1`: the Potency is 44.1 µM (active).
The same measure, in the same setting: next, `CCCCCCOc1cc2c(cc1N(C)c1ncc(C(=O)O)cn1)C(C)(C)CCC2(C)C`: 6.98 µM (active); `OC/C=C/C=C/[C@H]1Cc2cc(O)cc(O)c2O1`: 22.1 µM (active).
